According to ChEMBL document CHEMBL3988442, “University of Dundee, Small-Polar-MMV Screening Library” (2021):
For some assays here: Measured potencies and affinities stand elsewhere.

Experiments:
Design in all cases: scale not given: direction of the effect not stated beside the values
[1] = biological target: Protein translocase subunit SecA (Escherichia coli (strain K12)) (UniProt P10408); test: Assay to Identify E. coli SecA ATPase Inhibitors; type: functional; conditions: 30 µM
[2] = biological target: T1, Ubiquitin-activating enzyme e1, putative (Leishmania donovani (strain BPK282A1)) (UniProt E9BSI1); test: Leishmania donovani Ubiquitin Activating Enzyme (LdE1); type: functional; conditions: 30 µM
T1 sequence (whole entry): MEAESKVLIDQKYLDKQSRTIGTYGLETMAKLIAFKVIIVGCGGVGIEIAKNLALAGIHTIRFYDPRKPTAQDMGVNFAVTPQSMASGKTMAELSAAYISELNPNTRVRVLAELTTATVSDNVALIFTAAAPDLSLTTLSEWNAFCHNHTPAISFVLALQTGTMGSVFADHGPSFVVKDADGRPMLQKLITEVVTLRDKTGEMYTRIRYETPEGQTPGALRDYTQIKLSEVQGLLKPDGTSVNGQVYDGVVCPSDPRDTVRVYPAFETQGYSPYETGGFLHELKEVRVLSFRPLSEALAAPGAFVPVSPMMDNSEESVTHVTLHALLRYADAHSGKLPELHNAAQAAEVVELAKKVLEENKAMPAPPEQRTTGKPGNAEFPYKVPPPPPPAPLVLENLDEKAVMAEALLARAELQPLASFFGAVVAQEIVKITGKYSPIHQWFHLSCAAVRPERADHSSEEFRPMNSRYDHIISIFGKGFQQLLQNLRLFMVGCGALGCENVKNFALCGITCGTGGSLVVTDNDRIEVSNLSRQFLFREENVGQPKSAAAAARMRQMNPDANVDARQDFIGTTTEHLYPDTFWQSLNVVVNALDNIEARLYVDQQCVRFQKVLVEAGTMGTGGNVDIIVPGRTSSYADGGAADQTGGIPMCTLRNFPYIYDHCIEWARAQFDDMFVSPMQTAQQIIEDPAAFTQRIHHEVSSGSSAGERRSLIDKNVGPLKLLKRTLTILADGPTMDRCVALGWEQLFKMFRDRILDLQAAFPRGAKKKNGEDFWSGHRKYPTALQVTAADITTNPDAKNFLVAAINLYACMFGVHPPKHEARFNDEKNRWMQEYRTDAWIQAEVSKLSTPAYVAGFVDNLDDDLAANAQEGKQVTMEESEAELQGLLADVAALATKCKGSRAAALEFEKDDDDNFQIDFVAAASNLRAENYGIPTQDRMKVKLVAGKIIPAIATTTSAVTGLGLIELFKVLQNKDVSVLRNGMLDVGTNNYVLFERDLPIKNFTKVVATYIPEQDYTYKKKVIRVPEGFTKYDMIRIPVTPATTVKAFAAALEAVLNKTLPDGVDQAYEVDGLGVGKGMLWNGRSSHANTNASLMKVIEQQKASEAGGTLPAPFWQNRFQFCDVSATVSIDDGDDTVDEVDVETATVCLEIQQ

[3] = biological target: AMP-activated protein kinase, AMPK (Homo sapiens) (UniProt P54646+O43741+P54619+Q9UGJ0+Q9Y478+Q13131+Q9UGI9); test: AMP-dependent Kinase enzyme assay. An in vitro enzyme assay that detects ADP turnover that is directly proportional to AMPK activity. This uses naive AMPK that is activated during the assay with MK-8722; type: functional; conditions: 30 µM
[4] = biological target: Sialic acid-binding Ig-like lectin 9 (Homo sapiens) (UniProt Q9Y336); test: Hs-Siglec9 ALPHAscreen SOP 20170721; conditions: 10 µM
Trypanosoma cruzi = test: Trypanosoma cruzi phosphomannomutase and mannose-1-phosphate guanylyltransferase assay; type: functional; conditions: 10 µM
[5] = biological target: T2, Arginase-2, mitochondrial (Homo sapiens) (UniProt P78540); test: in vitro enzyme assay to detect the production of urea directly proportional to the activity of Arginase II; type: functional; conditions: 33.3 µM; also: in the data most compounds retested in dose-response had high values
T2 sequence (whole entry): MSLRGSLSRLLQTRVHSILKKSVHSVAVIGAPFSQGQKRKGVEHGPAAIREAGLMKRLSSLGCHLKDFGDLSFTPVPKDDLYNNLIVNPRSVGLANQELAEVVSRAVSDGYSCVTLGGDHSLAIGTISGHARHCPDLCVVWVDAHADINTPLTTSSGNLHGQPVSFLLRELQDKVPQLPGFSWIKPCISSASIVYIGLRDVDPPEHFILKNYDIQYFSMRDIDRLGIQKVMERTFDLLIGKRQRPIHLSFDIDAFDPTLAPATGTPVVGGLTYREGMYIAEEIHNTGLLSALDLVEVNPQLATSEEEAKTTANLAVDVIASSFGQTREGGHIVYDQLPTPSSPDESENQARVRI

[6] = biological target: T3, Proteasome subunit beta (Trypanosoma cruzi) (UniProt O96673); test: Trypanosoma cruzi proteasome chymotrypsin-like activity (TcProtChymo) assay.; also: in the data most compounds retested in dose-response had high values; type: functional; conditions: 9.37 µM
T3 sequence (whole entry): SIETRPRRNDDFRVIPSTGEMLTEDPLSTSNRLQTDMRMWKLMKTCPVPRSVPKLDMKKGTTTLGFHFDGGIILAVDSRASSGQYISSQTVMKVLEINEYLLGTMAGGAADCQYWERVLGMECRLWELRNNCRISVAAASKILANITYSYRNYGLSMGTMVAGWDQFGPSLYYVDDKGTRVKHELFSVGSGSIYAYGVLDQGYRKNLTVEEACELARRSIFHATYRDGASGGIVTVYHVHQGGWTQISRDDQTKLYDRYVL

Homo sapiens = species: Homo sapiens; test: To identify inhibition of the IFN signalling (Jak-Stat) pathway via expression of an eGFP reporter gene under the control of an IFN-stimulated response element (ISRE) containing MxA promoter.; type: functional; conditions: 30 µM
[7] = biological target: T4, Tyrosyl-tRNA synthetase, putative (Trypanosoma cruzi (strain CL Brener)) (UniProt Q4DSP6); test: Trypanosoma cruzi tyrosyl tRNA synthetase (TcYRS) _High Tyrosine SOP; type: functional; conditions: 30 µM; also: in the data most compounds retested in dose-response had high values
T4 sequence (whole entry): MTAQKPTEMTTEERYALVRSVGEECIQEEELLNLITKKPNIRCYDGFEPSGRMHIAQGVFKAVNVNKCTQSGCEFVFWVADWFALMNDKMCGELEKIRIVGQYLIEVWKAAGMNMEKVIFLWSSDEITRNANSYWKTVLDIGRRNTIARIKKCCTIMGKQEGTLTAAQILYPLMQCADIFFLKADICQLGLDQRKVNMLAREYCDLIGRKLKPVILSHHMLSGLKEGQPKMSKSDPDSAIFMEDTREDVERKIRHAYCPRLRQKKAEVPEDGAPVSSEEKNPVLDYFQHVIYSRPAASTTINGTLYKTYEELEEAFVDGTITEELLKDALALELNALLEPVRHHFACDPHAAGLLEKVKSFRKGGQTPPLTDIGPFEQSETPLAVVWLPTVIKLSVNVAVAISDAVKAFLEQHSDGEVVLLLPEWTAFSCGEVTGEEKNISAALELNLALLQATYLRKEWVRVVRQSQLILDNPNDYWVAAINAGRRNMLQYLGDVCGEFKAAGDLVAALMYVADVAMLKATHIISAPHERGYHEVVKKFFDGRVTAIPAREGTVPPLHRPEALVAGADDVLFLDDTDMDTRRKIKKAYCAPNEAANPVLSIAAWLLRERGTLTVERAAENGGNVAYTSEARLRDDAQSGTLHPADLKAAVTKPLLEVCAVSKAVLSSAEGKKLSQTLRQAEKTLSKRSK

[8] = biological target: T4, Tyrosyl-tRNA synthetase, putative (Trypanosoma cruzi (strain CL Brener)); test: Trypanosoma cruzi tyrosyl tRNA synthetase (TcYRS) SOP; type: functional; conditions: 30 µM
[9] = biological target: Chromo domain-containing protein 1 (Saccharomyces cerevisiae (strain ATCC 204508 / S288c) (Baker's yeast)) (UniProt P32657); test: ScCHD-1 Enzyme Inhibition Assay; type: functional; conditions: 30 µM; also: in the data most compounds retested in dose-response had high values
Sequence of Chromo domain-containing protein 1 (Saccharomyces cerevisiae (strain ATCC 204508 / S288c) (Baker's yeast)) (P32657 whole entry, the tested form may be a part): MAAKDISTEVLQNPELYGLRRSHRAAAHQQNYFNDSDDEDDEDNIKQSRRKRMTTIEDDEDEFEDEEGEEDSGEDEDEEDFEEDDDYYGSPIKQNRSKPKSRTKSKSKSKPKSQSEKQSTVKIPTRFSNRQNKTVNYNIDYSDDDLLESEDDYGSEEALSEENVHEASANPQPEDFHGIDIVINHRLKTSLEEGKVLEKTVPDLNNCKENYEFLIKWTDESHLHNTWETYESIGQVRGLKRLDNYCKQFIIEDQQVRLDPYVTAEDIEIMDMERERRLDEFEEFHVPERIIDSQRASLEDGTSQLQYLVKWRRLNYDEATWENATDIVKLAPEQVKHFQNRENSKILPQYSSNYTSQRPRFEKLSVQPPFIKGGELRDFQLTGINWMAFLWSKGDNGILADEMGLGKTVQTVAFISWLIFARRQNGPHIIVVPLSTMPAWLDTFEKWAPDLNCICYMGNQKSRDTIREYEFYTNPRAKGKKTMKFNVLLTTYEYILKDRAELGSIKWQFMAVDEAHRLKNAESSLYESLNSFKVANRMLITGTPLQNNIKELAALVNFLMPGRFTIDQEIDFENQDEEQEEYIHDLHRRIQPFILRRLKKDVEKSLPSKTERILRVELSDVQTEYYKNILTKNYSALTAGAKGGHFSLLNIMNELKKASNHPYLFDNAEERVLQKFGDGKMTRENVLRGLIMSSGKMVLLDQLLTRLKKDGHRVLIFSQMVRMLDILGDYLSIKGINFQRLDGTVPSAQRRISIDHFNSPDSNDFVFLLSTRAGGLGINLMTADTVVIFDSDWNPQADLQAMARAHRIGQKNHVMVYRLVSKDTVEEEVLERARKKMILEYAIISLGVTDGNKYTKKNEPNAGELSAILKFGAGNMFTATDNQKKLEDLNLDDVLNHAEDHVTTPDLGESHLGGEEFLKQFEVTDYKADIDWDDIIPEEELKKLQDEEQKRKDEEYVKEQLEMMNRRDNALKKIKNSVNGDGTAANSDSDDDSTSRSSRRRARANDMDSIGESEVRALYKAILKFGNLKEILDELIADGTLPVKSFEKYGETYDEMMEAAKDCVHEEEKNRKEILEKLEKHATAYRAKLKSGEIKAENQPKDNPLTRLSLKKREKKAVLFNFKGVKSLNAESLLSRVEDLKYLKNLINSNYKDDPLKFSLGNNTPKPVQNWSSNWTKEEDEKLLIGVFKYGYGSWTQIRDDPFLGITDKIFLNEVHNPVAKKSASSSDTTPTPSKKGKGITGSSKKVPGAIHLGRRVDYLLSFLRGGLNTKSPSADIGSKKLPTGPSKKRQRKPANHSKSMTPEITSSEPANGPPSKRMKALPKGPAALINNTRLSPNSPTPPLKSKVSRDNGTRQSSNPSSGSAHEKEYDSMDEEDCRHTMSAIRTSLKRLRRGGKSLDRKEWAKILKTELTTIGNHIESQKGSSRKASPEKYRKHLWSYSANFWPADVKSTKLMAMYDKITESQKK

Sequence of Protein translocase subunit SecA (Escherichia coli (strain K12)) (P10408 whole entry): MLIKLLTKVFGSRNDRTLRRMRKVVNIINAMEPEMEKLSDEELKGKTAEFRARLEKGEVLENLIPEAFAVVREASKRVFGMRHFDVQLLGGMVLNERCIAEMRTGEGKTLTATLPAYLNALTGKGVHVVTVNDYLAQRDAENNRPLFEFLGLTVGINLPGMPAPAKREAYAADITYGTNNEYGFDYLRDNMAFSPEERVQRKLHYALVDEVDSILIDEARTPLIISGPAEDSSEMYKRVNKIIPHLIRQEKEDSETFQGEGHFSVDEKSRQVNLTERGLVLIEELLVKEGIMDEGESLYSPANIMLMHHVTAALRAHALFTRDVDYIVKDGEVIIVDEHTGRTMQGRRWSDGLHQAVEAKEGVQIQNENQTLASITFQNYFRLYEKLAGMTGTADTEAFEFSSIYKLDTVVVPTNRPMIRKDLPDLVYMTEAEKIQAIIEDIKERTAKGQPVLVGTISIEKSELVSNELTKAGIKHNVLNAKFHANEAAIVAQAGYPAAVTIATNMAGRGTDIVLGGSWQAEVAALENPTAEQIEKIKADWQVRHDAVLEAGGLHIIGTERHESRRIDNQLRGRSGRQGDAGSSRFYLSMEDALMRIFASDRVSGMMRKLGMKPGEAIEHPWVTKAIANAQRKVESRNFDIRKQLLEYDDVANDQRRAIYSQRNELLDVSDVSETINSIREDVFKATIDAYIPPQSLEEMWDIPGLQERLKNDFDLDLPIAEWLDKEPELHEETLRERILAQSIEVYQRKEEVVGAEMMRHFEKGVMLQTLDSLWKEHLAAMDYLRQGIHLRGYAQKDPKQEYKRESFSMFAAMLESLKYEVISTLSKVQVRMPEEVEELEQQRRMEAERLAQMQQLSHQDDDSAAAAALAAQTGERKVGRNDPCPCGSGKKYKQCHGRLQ
Sequence of Sialic acid-binding Ig-like lectin 9 (Homo sapiens) (Q9Y336 whole entry): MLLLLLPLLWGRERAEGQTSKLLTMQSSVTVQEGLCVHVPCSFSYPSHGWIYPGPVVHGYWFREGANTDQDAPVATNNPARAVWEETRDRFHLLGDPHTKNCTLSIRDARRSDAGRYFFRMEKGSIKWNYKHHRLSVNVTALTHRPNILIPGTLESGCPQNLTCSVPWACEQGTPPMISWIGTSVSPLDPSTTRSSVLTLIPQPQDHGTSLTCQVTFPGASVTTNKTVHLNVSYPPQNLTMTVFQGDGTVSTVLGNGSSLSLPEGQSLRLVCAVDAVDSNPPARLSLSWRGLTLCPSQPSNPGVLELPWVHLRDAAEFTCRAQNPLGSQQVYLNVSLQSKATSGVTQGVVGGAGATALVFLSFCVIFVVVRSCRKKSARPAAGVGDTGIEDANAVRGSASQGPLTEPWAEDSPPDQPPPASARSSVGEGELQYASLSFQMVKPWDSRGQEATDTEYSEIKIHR

SMILES | Percent Effect [1] [%] | Percent Effect [2] [%] | Percent Effect [3] [%] | Percent Effect [4] [%] | Percent Effect (Trypanosoma cruzi) [%] | Percent Effect [5] [%] | Percent Effect [6] [%] | Percent Effect (Homo sapiens) [%] | Percent Effect [7] [%] | Percent Effect [8] [%] | Percent Effect [9] [%]
CS(=O)(=O)N1CCCC12CCCN(S(=O)(=O)c1ccc(F)cc1)C2 (configuration not stated) | -3.85 | 5.41 | -33.3 | -0.0111 | -5.18 | 1.24 | 10.7 | -4.37 | 6.45 | 6.17 | -9.7
Cc1cc(CN2CCN(CC(O)C(C)(C)C)CC2)no1 (configuration not stated) | 0.683 | 15.2 | -2.9 | 10.4 | 4.63 | 1.52 | 4.83 | 14.7 | 5.42 | 16.5 | -5.62
COc1cccc(C(=O)N2CCCC(C(=O)CCc3ccccc3)C2)c1 (configuration not stated) | -1.46 | 11 | 17.6 | 10.9 | 1.96 | 4.54 | 20.1 | 23.4 | 1.07 | 7.5 | -8.9
CCNc1cc2c(nn1)CCN(C(=O)c1ccc(NC3CC3)nc1)C2 | -3.24 | 0 | -3.65 | 11.3 | 3.38 | 1.15 | 2.67 | 6.81 | 5.39 | 9.76 | 1.67
c1cnc(NCc2noc3c2CN(CCN2CCCC2)CC3)nc1 | -1.82 | 8 | -2.08 | 10.5 | 3.48 | -47.5 | 18.1 | -3.46 | 6.25 | 22.5 | -8.39
N#Cc1cc(NC(=O)c2ccccc2)ccc1N1CCC(O)CC1 | -0.198 | 10.8 | -7.93 | 6.67 | 2.51 | 9.05 | 10 | -5.21 | 1.59 | 9.76 | -2.82
Cc1nc(CN2CCCC(NCc3c(C)nc4sccn34)C2)no1 (configuration not stated) | -2.09 | 5.2 | -2.06 | -6.92 | -1.31 | 0.712 | 15.9 | 45.2 | 10.7 | 19.5 | -6.87
Cc1nc(C)n(C2CCCN(C(=O)c3cc(C(N)=O)cs3)C2)n1 (configuration not stated) | -7.57 | 13.9 | 0.492 | -4 | 0.718 | 1.07 | 8.92 | -7.04 | 2.08 | 12.7 | -31.4
CN(Cc1ccc(Cl)s1)C(=O)c1cccc(OCC(N)=O)c1 | 1.02 | 5.41 | 0.84 | -1.09 | -3.09 | 0.952 | 11.2 | 15.1 | 4.76 | 14.6 | -3.46
CCOCC1CN(C(=O)CS(C)(=O)=O)Cc2cnn(C)c21 (configuration not stated) | -1.67 | 2.67 | -16.6 | 8.66 | -3.28 | -11.3 | 4.27 | 1.39 | 2.08 | 2.5 | -6.62
Cc1noc(C(C)C)c1C(=O)NS(=O)(=O)c1ccc2c(c1)OCCCO2 | -0.953 | 2.63 | 4.57 | 1.83 | 4.19 | -3.55 | 6.23 | 24.3 | 0 | 5.2 | 15.4
Cc1noc([C@H]2C[C@H]3OCC[C@H]3N(S(=O)(=O)C3CC3)C2)n1 | 0.988 | 11 | -4.86 | 7.79 | -1.19 | -1.6 | 16.7 | 3.43 | 9.38 | 18.5 | -0.433
O=S(=O)(N1CCCCC1)N1CCc2nc(C3CCNCC3)ncc2C1 | -2.16 | -4.05 | 0.892 | 4.08 | -1.78 | -3.94 | 12.8 | 5.01 | 3.23 | 1.3 | -20.6
Cc1ccccc1C(=O)NCc1ccc(N2CCNC(=O)C2)c(F)c1 | -3.15 | 8.11 | -2.71 | 4.68 | 0.579 | -2.86 | 8.97 | -16.3 | 4.76 | 12.2 | -2.41
CCc1c(C(=O)NC2CCS(=O)(=O)C2)cnn1-c1ccc(F)cc1 (configuration not stated) | -2.17 | 15.2 | -2.59 | -6.54 | 8.21 | 1.9 | 7.29 | -14.4 | 7.39 | 21.5 | -5.38
O=S(=O)(C1CC1)N1CCC2(COCc3cnc(N4CCOCC4)nc32)C1 (configuration not stated) | 1.84 | 14.7 | 1.88 | -4.21 | -2.55 | -6.16 | 9.61 | 13.3 | 1.06 | 5.13 | -7.85
Cc1nc(CN2CCCn3c(nc(Cn4ccnc4)cc3=O)C2)cs1 | -3.95 | 12 | 7.35 | 0.752 | -0.393 | 1.23 | 5.36 | -26.2 | -1.06 | 0 | -4.76
COCC(=O)N1CCC(c2nc3ccc(-c4ccccc4)cn3n2)CC1 | 1.49 | -153 | 4.81 | 3.2 | -1.19 | 4.79 | 13.4 | 15.6 | 0 | 3.7 | -1.08
COc1cccc(S(=O)(=O)CCN2CCC3(CC2)OCCO3)c1 | -7.81 | 2.67 | -4.97 | 6.11 | 3.99 | 5.21 | 6.45 | 6.75 | 3.83 | 6.17 | -5.65
O=C(CN1CCC(c2cccc(F)c2)C1)NCC(F)(F)F (configuration not stated) | -0.194 | 18.4 | -1.43 | -3.51 | 3.57 | -1.15 | 18.1 | 36.1 | 6.37 | 21.9 | -8.57
Cc1cc(C)c2nc(CN3CC[C@@H](O)C3)cc(O)c2c1 | -2.1 | 0 | 0.932 | 1.78 | -1.16 | -3.81 | 11.9 | -16.8 | 13.2 | 19.5 | -5.98
CCn1nc(C(C)C)cc1C(=O)NCCCOC | -2.71 | 6.94 | 0.234 | -3.62 | 6.51 | -1.77 | 14.7 | -30.8 | 4.21 | 12.8 | -4.31
